From the supplement of paper PMC4166925
± gives the standard deviation of the averaged measurements. Over roughly 33,000 sequences, “E-score (dimensionless, -0.5 to 0.5)” has its median near -0.046; the highest 2% begin near 0.36. The sample holds the highest values, similar sequences and a random draw of the others, so the mix is not that of the screen.

System: T1, SpTbr T-box DNA-binding domain (GST fusion)
T1 sequence: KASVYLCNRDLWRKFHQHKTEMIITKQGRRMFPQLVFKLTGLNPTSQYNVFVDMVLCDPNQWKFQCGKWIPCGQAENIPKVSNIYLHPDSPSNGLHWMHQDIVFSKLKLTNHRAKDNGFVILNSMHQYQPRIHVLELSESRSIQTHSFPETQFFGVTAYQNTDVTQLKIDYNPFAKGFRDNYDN
Experiment: PBM E-score of 8-mer (E-score (dimensionless, -0.5 to 0.5)); Tbr is Tbrain of the sea star Patiria miniata (Pm) or the sea urchin Strongylocentrotus purpuratus (Sp); higher = stronger binding preference
Details: the construct has about 5 more residues each side
Description: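 Universal protein-binding microarray (Agilent AMADID 016060, 60-bp probes with a 35-bp variable region) incubated with 200 nM GST-fused Strongylocentrotus purpuratus Tbr T-box DNA-binding domain (residues 362-554) in PBS pH 7.5. Scored for every ungapped 8-mer (given with its reverse complement) as E-score (range -0.5 to 0.5; >0.45 counts as bound) and Z-score of median probe intensity. Two replicate arrays (datasets 1 and 2).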
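Also: protein at 200 nM in PBS on universal double-stranded arrays.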

Sequence	PBM E-score of 8-mer
TCGTAGCA	0.128 ± 0.038
GGGCGTAA	0.131 ± 0.047
AGGTCAAT	-0.202 ± 0.093
CGGCGATA	0.094 ± 0.028
GCTGAGAA	0.26 ± 0.048
AGGTGGCC	0.075 ± 0.0048
CTCACCGC	0.0406 ± 0.0049
AGCAGGTC	-0.0223 ± 0.011
GAGGATGC	-0.0317 ± 0.049
CACCTCTA	0.416 ± 0.0043
AACAACAC	0.373 ± 0.013
AGGTGCTA	0.4822 ± 0.0033
AACAAGGT	0.271 ± 0.009
GGAAGCAA	-0.216 ± 0.074
ACCGCTGC	0.0922 ± 0.006
GCCCCAAC	0.133 ± 0.059
CCGCGAGA	0.224 ± 0.037
AAGGGTGT	0.383 ± 0.015
GGTGTAGA	0.35 ± 0.009
GGGGTCGA	-0.0352 ± 0.02
CCACCTTC	0.2634 ± 0.0018
TCAACCCA	-0.174 ± 0.026
CAACCTGC	0.149 ± 0.015
GCGAACGC	0.3749 ± 0.0018
CGGTGCGA	0.339 ± 0.0046

Sequence	PBM E-score of 8-mer
ACACTTTC	0.402 ± 0.027
AGCGGTGC	-0.00638 ± 0.018
ATGTGCCC	-0.0447 ± 0.038
CTACGCGA	0.0131 ± 0.01
AGTTCACG	0.338 ± 0.049
CCGACACC	0.438 ± 0.0068
CGAACAGA	0.0582 ± 0.028
TCACACAA	0.435 ± 0.0069
CTGGGACC	-0.174 ± 0.015
CTCGCAGA	0.0495 ± 0.024
CCGGGATC	-0.0846 ± 0.051
GTGCTAAA	0.384 ± 0.026
AGCGTGAC	0.3372 ± 0.0013
CGTTCGTA	-0.134 ± 0.018
CCCTTACG	-0.0777 ± 0.068
AAAGTGTA	0.112 ± 0.073
TAACATTA	-0.0674 ± 0.087
ACAGAACA	-0.0577 ± 0.043
GGCCCAGA	-0.2892 ± 0.0023
AACCCCTG	-0.108 ± 0.043
ACGCCTCA	0.331 ± 0.01
CGTGGGAC	0.0261 ± 0.0086
AACTAGGG	0.0057 ± 0.046
TACCTCAA	-0.13 ± 0.045
CCCACCAA	-0.0327 ± 0.016

Sequence	PBM E-score of 8-mer
AGCATAGC	-0.135 ± 0.061
CATCTCAC	0.308 ± 0.006
GATCAATA	0.0446 ± 0.036
TAACCTCA	-0.153 ± 0.018
GCATCTAA	-0.0797 ± 0.077
CCACTTCA	0.108 ± 0.019
GAAGCCTA	-0.182 ± 0.037
ATTAACAC	0.45 ± 0.015
ACTTGCTG	-0.0473 ± 0.073
AACAGCTA	0.232 ± 0.018
AACACCGG	0.118 ± 0.015
AGCTTTCA	-0.132 ± 0.045
GCACTCCC	0.128 ± 0.051
CGAGGGGA	-0.0885 ± 0.018
GACCTACC	-0.129 ± 0.006
CCAATTTC	0.0768 ± 0.033
GCCACACC	0.421 ± 0.036
GCTCGCCC	-0.196 ± 0.039
GAACTAAC	0.135 ± 0.023
AACACCCG	0.404 ± 0.01
AACACAGC	0.115 ± 0.086
ACAAGTGT	0.381 ± 0.019
ATAGTGTA	0.0763 ± 0.038
AAAGTGTC	0.39331 ± 0.00039
CTTTTTCC	-0.132 ± 0.081

Sequence	PBM E-score of 8-mer
AGAGGGCC	-0.194 ± 0.097
AAATGGTA	-0.152 ± 0.041
TGTCAAAA	0.289 ± 0.021
CAGATCGA	-0.12 ± 0.014
CCACACAA	0.0877 ± 0.025
CGGTGATA	0.111 ± 0.0075
CATTCACA	0.427 ± 0.014
ACGCACCG	0.0314 ± 0.086
CACCTCTG	0.3929 ± 0.0014
GACCTTAA	-0.188 ± 0.0048
TCACGCGA	0.3949 ± 0.0026
CATCGACA	0.222 ± 0.013
GTCGCCCA	0.198 ± 0.0069
AAGCGTGG	0.179 ± 0.047
ACACCTAG	0.444 ± 0.0087
CTCACGCA	0.375 ± 0.022
AACAATGA	0.0839 ± 0.096
CTCGCAAG	0.204 ± 0.032
CACCTTAC	0.413 ± 0.017
GGAGGGTA	-0.0485 ± 0.045
CAAGTGTC	0.351 ± 0.012
GGTTCACA	0.3973 ± 0.0018
GGCGAACA	0.137 ± 0.018
AGAGGAGA	-0.116 ± 0.043
AGGTGATG	0.3942 ± 0.0033

Sequence	PBM E-score of 8-mer
GTGAGAAC	0.4469 ± 0.0042
CAGAAATG	-0.202 ± 0.012
AGTAGGTA	-0.00286 ± 0.076
TCTGTGAA	0.329 ± 0.017
TATGATAA	-0.00343 ± 0.017
ATGAGAAA	-0.221 ± 0.031
CAATAGAC	-0.0363 ± 0.07
AAGGGCCA	-0.259 ± 0.0051
ACCAATGA	-0.0571 ± 0.11
TATGACAA	0.0285 ± 0.073
GGTTGACA	0.382 ± 0.017
CCCTCACG	0.153 ± 0.063
CCCACCCA	0.185 ± 0.054
GTGTAAAC	0.367 ± 0.02
CCACTTAC	0.161 ± 0.0085
CGGTGTTC	-0.0703 ± 0.07
GGTGTTTA	0.386 ± 0.015
CGCTAACC	0.19 ± 0.0091
GCCGGTCC	-0.235 ± 0.075
AACCTGTC	0.248 ± 0.011
AAAGTGAT	0.205 ± 0.0065
CCTGTCAA	0.328 ± 0.025
CCACTATC	0.129 ± 0.028
CGGGGGAC	-0.117 ± 0.088
GTGTTATA	0.4 ± 0.034

Sequence	PBM E-score of 8-mer
ATAGGTGC	0.412 ± 0.012
TCGCAAAA	0.132 ± 0.0091
CGTTAACA	0.4129 ± 0.0026
GAATCAGC	-0.196 ± 0.017
GGTTCGCA	0.378 ± 0.0054
GCGTGTTA	0.302 ± 0.018
ACACTGTA	0.172 ± 0.036
TGTGTGAA	0.4829 ± 0.004
AGTCCAGG	-0.396 ± 0.039
CGCACCAA	0.2705 ± 0.0014
ACGTCACG	0.217 ± 0.057
AAACATTG	0.0255 ± 0.053
CTGACAAA	0.0345 ± 0.084
ATTAAGAC	-0.0771 ± 0.015
CACATTCA	0.21 ± 0.041
AATAGGTA	-0.0758 ± 0.075
CCTGTGAA	0.363 ± 0.011
ATGTGAGG	0.28 ± 0.041
GCAATACA	-0.0823 ± 0.031
GCAAGAGC	-0.0244 ± 0.092
CTTTCAAA	-0.203 ± 0.0062
ATTCAAGG	-0.262 ± 0.017
AATCGCAG	0.0391 ± 0.046
CTGTGGGA	0.105 ± 0.057
ACAATTCA	0.163 ± 0.069

Sequence	PBM E-score of 8-mer
ATAACCGA	-0.206 ± 0.066
TAAATGTA	-0.0999 ± 0.021
CAAAGGTG	0.3923 ± 0.00076
ACAATGCG	0.222 ± 0.025
CTCCGGCA	0.0686 ± 0.041
GAAGTGTC	0.42864 ± 0.00011
TTGCCAAA	0.0607 ± 0.12
CGCTCGAC	-0.0351 ± 0.11
AGCAGGTG	0.377 ± 0.00094
GGCTCTCA	0.0783 ± 0.047
AAGCTCTA	-0.245 ± 0.027
CTTCACAA	0.32 ± 0.0058
AGCAACCA	-0.0779 ± 0.012
GATGAGGC	-0.112 ± 0.027
GTGCGTGA	0.316 ± 0.057
CCTGTCAC	0.3163 ± 0.0011
ACACCTCG	0.4804 ± 0.0036
AAACCACT	-0.258 ± 0.016
ATGTTTTG	0.00867 ± 0.052
ATCAGGTG	0.386 ± 0.015
AGGTGAGA	0.4826 ± 0.0046
TCACACGA	0.387 ± 0.0091
